From the supplement of paper PMC10498489
Among all 2,300 compounds or so, about 330 (14%) showed activity. These entries were drawn from the full list. Values without a mark were called inactive.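 Rule for the calls: active = median modified Z-score above 1.96; inactive = 1.96 or below.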

What follows are molecules tested on HepG2 Srxn1-GFP reporter cells (+30 nM CDDO-Me) (assay: Srxn1-GFP intensity median modified Z-score relative to plate median; higher = stronger NRF2 / oxidative stress reporter activation, active = hit call of the paper). Conditions: 10 µM; exposure time: 24h.
Summary of the method: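 The modified Z-score of GFP intensity was computed per plate, and the median over replicates is reported. HepG2 Srxn1-GFP BAC reporter cells in three replicate plates were treated for 24 h with compound at 10 μM plus an NRF2 activator at 30 nM (≤0.1% DMSO). Per-cell cytoplasmic GFP came from confocal images, excluding those with under 100 cells, and scaling used 1.4826 × median absolute deviation.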

Structure (SMILES)	Srxn1-GFP intensity median modified Z-score
COc1cc2oc3cc(OC)c(OC)c(CC=C(C)C)c3c(=O)c2c(OC)c1CC=C(C)C [euspeclibcmpd1951]	13.2 (active)
Clc1cnc(N/N=C/c2sc(N3CCCCC3)nc2-c2cccs2)c(Cl)c1	0.529
O=[N+]([O-])c1ccc(O)c2ncccc12 [euspeclibcmpd1218]	-0.363
CC(=O)O[C@H]1CC2CCC3C(CC[C@@]4(C)C3C[C@H]([N+]3(C)CCCCC3)[C@@H]4OC(C)=O)[C@@]2(C)C[C@@H]1N1CCCCC1 (stereo partly drawn) [euspeclibcmpd853]	-0.182
CN1CC(=O)N2C(Cc3c([nH]c4ccccc34)[C@H]2c2ccc3c(c2)OCO3)C1=O (stereo partly drawn) [euspeclibcmpd833]	-0.451
COC(=O)C1=C(C)N=C(C)C(C(=O)OCCN2CCN(C(c3ccccc3)c3ccccc3)CC2)C1c1cccc([N+](=O)[O-])c1 (stereo not drawn) [euspeclibcmpd869]	5.13 (active)
NC(=O)N/N=C/c1ccc([N+](=O)[O-])o1 [euspeclibcmpd210]	10.3 (active)
COc1ccc(-c2coc3c4c(c(CC=C(C)C)c(O)c3c2=O)OC(C)(C)C=C4)cc1 [euspeclibcmpd2167]	-0.398
COCC1(C)NC(=O)N(CCC(=O)Nc2cc(C)on2)C1=O (stereo not drawn)	1.16
N=c1[nH]c(=O)c2c(CCc3ccc(C(=O)NC(CCC(=O)O)C(=O)O)cc3)c[nH]c2[nH]1 (stereo not drawn) [euspeclibcmpd2345]	-0.108
CC(=O)C1CCC2C3=CC=C4CC(=O)CC[C@@]4(C)C3CC[C@]12C (stereo partly drawn) [euspeclibcmpd815]	1.45
CC1(C)C(=O)C2C[C@@]3(O)C4=CC(=O)O[C@@H](c5ccoc5)[C@]4(C)CCC3[C@](C)(C2=O)[C@H]1CC(=O)O (stereo partly drawn) [euspeclibcmpd1558]	-0.051
CCCCCCCCCCCCCCCC(=O)OCC(O)CO (stereo not drawn) [euspeclibcmpd1622]	-0.224
CC(=O)Oc1ccccc1C(=O)N=c1[nH]cc([N+](=O)[O-])s1 [euspeclibcmpd615]	2.79 (active)
CCCCCc1c2c(cc(O)c1C(=O)O)OC(=O)c1c(cc(OC)cc1C(=O)CCCC)O2 [euspeclibcmpd1731]	4.46 (active)
CCC1(CC)C(=O)CC=NC1=O [euspeclibcmpd1119]	-0.354
O=C(O)c1cc(=O)c2ccccc2o1 [euspeclibcmpd1112]	-0.193
Oc1cccc2[nH]ccc12 [euspeclibcmpd2031]	-0.358
COc1ccc(-c2coc3cc(O)ccc3c2=O)c(O)c1O [euspeclibcmpd1422]	-0.526

Structure (SMILES)	Srxn1-GFP intensity median modified Z-score
CC(=O)OCC(=O)[C@@]1(O)CCC2C3CC=C4CC(=O)C=CC4(C)C3[C@@H](O)C[C@@]21C (stereo partly drawn) [euspeclibcmpd242]	-0.458
CCN(CC)CCOCCOC(=O)C1(c2ccccc2)CCCC1 [euspeclibcmpd389]	-0.0174
O=C1C(CCC(O)c2ccc(F)cc2)[C@@H](c2ccc(O)cc2)N1c1ccc(F)cc1 (stereo partly drawn) [euspeclibcmpd714]	1.03
CC1=CC(=O)c2ccccc2C1=O [euspeclibcmpd446]	5.02 (active)
CCN(CC)CCNC(=O)COc1ccc(OC)cc1 [euspeclibcmpd2435]	-0.25
CC(=O)NC(CCC(N)=O)C(=O)O (stereo not drawn) [euspeclibcmpd1028]	-0.425
COC(=O)C[C@H]1C(C)(C)C(=O)C2CC3=C(CC[C@]4(C)C3=CC(=O)O[C@H]4c3ccoc3)[C@@]1(C)C2=O [euspeclibcmpd1591]	0.352
O=c1c(-c2ccc(Br)cc2)coc2cc(O)ccc12	0.373
CC1=CC(=O)C2C(C)(C)CCC[C@]2(C)[C@@]1(O)CCc1ccoc1 (stereo partly drawn) [euspeclibcmpd1719]	17.2 (active)
CN(C)c1cc(NC(=O)CNC(C)(C)C)c(O)c2c1C[C@H]1C[C@H]3[C@H](N(C)C)C(=O)C(C(N)=O)C(=O)[C@@]3(O)C(=O)C1C2=O (stereo partly drawn) [euspeclibcmpd1297]	-0.316
CN(C)CCOc1ccc(/C(=C(/CCCl)c2ccccc2)c2ccccc2)cc1 [euspeclibcmpd946]	93.7 (active)
O=C1C=CC(=C(c2ccc(O)cc2)c2ccc(O)cc2)C=C1 [euspeclibcmpd1770]	19.5 (active)
O=C1OCCc2oc(O)cc21 [euspeclibcmpd1348]	33 (active)
N=c1nc(-c2cc(Cl)ccc2Cl)[nH]c(=N)[nH]1 [euspeclibcmpd1188]	0.145
Cc1[nH]c(=O)[nH]c1O [euspeclibcmpd1742]	-0.283
COc1c(O)cc(O)cc1O [euspeclibcmpd1393]	-0.431
NS(=O)(=O)c1cc2c(cc1Cl)N=C(CSCc1ccccc1)NS2(=O)=O [euspeclibcmpd35]	-0.327
CC(C)CC1NC(=O)C(CCCN)NC(=O)C(C(C)C)NC(=O)C(Cc2ccc(O)cc2)NC(CCC(=O)O)C(=O)NC(CC(N)=O)C(=O)C(Cc2ccccc2)NC(=O)C(Cc2ccccc2)NC(=O)C2CCCN2C(=O)C(Cc2ccccc2)NC1=O (stereo not drawn) [euspeclibcmpd1841]	2.86 (active)
Oc1cccc2cc3cccc(O)c3c(O)c12 [euspeclibcmpd25]	-0.419
